SMILES strings stand for the structures. Unmarked numbers belong to inactive results. How the calls were made is not given here.

The target of the test is Bifunctional epoxide hydrolase 2 (Homo sapiens) (UniProt P34913). Kind of test: sEH inhibitor concentration-response potency, dose response, biochemical, human sEH, fluorescence, Infinite200 (AID 1026). Particulars: recombinant human sEH, fluorogenic substrate, at 0.2 µM, hits give high values.
Bifunctional epoxide hydrolase 2 (Homo sapiens), sequence (P34913 whole entry, looked up): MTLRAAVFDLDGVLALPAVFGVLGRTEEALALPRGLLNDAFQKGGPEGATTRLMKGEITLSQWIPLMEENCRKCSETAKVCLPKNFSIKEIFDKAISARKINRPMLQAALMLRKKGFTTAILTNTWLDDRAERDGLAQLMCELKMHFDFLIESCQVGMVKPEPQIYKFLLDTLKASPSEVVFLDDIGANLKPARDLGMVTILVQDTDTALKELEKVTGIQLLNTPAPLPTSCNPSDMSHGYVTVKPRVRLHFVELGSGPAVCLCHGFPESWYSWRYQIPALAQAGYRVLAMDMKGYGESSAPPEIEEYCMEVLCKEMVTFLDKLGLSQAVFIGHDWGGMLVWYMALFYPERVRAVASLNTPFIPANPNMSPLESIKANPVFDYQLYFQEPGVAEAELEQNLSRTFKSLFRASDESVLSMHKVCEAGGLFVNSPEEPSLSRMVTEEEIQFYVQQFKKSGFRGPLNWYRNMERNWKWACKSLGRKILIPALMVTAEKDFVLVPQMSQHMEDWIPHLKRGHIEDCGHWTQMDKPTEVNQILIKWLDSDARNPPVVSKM
Consider `O=C(NCCC1=CCCCC1)c1ccc(Cl)c(S(=O)(=O)N2CCOCC2)c1`, for which the inhibition was 68.1%.

For `O=C(Cc1ccc(Cl)cc1)Nc1ccc(N2CCN(C(=O)c3ccco3)CC2)c(Cl)c1`, the inhibition was 64.8%.

Take `Cc1nc2cc(NC(=O)NCCC3=CCCCC3)ccc2o1`: the inhibition was 45%.

As for `O=C(CN1C(=O)c2ccccc2S1(=O)=O)Nc1ccc(S(=O)(=O)N2CCCCC2)cc1`, the inhibition was 49.9%.

For `O=C(NC12CC3CC(CC(C3)C1)C2)N1CCC(O)(c2ccc3c(c2)OCO3)CC1`, the inhibition was 46%.

For `O=C(Nc1ccc2c(c1)nc1n2CCN(C2CCCCC2)C1)NC1CCCCC1`, the inhibition was 72.7%.

Turning to `CC(C)(C)c1cnnn1-c1ccc(NC(=O)c2ccc3c(c2)OCO3)cc1`, the inhibition is 68.6%.

As for `O=C(NC12CC3CC(CC(C3)C1)C2)N1CC2Cc3cccc(=O)n3C(C2)C1` (stereo not given), the inhibition is 54.2%.

With `O=C(NCCC(c1ccccc1)c1ccccc1)c1ccc(Br)o1`, the inhibition is 72%.

As to `Cc1cc2nc(-c3ccc(SCC(=O)N4CCc5ccccc54)nc3)[nH]c2cc1C`, the inhibition is 56.7%.

As to `COc1ccc(C2CCCN2C(=O)Nc2ccc(Cl)cc2)cc1OC` (stereo not given), the inhibition was 71.3%.

With `O=C(NCCC1=CCCCC1)C1CCCN(S(=O)(=O)c2ccccc2)C1` (stereo not given), the inhibition is 48.7%.

`CC(Cc1cccs1)NC(=O)Nc1cccc(Cl)c1` (stereo not given): the inhibition is 51.7%.

For the molecule `Cc1oc(-c2ccccc2F)nc1CN1CCC(C(=O)NC2CCCCCCC2)CC1`, the inhibition was 63.1%.

In the case of `CCC(C)c1ccc(NC(=O)c2cccs2)cc1` (stereo not given), the inhibition is 68%.
